Where “and” joins values, the source holds several entries; their conditions need not be identical. Equal values may be shown once. Some structures have more than one record in an assay (separate samples or runs), and their calls can disagree. Calls of active or inactive are those of the source. Rule for the calls: active = hit-call score of the fitted dose curve at least 0.9, where 1 is the maximum; inactive = score below 0.9.
Experiment: ATG_ISRE_CIS: Attagene CIS-FACTORIAL HepG2 Assay for human Interferon Regulatory Factor 1 (IRF1) binding to an Interferon-Stimulated Response Element (ISRE) (AID 2282948)
Conditions: HepG2 ISRE cis-reporter (Attagene), mRNA transcription readout; actives raise or lower the signal
Description: ATG_CIS is a cell-based, multiplexed-readout assay that uses HepG2, a human liver cell line, with measurements taken at 24 hours after chemical dosing in a 24-well plate.ATG_ISRE_CIS is one of 52 assay component(s) measured or calculated from the ATG_CIS assay. It is designed to make measurements of mRNA induction, a form of inducible reporter, as detected with fluorescence intensity signals by Reverse transcription polymerase chain reaction (RT-PCR) and Capillary electrophoresis technology.Data from the assay component ATG_ISRE_CIS was analyzed into 1 assay endpoint. This assay endpoint, ATG_ISRE_CIS, was analyzed with bidirectional fitting relative to DMSO as the negative control and baseline of activity. Using a type of inducible reporter, measures of mRNA for gain or loss-of-signal activity can be used to understand the reporter gene at the transcription factor-level as they relate to the gene IRF1. Furthermore, this assay endpoint can be referred to as a primary readout, because this assay has produced multiple assay endpoints where this one serves a reporter gene function. To generalize the intended target to other relatable targets, this assay endpoint is annotated to the dna binding intended target family, where the subfamily is interferon regulatory factors.
Human liver HepG2 cells are transiently transfected with multiple reporter transcription units (MRTUs) in 6-well plates using FuGene 6 reagent (Roche; 3 ml FuGene/1 mg DNA). The MRTU constructs are regulated by a cis-regulating element (promoter). […] A major difference between the CIS and TRANS system is that in CIS activities of endogenous TFs are measured, whereas the TRANS assay evaluates changes in activities of exogenous, chimeric NR-Gal4 proteins. […] At the end of 24 hour incubation, total RNA was isolated using TriZol reagent (Invitrogen). The isolated RNA is then reverse-transcribed using oligo(dT) primer and Mo-MLV reverse transcriptase (Invitrogen) with DNAse I (Ambion) treatment for 30 min. The one-tenth of the produced cDNA was amplified by PCR using Taq DNA polymerase (Invitrogen) and two reporter sequence-specific primers. The PCR products were fluorescently labeled by primer extension with 6-arboxyfluorescein (6-FAM) 5'-labeled reporter sequence-specific primer (2 min at 95 C, 20 s at 68 C and 10 min at 72 C) and these products were digested with 5U of HpaI (New England Biolabs) for 2h at 37 C. The fragments were purified using Qiaquick PCR columns (Qiagen), analyzed on an ABI 3130xL genetic analyzer (Applied Biosystems) with peak positions identified by using a set of X-rhodamine (ROX)-labeled MapMarker1000 molecular weight standards (BioVentures). The raw capillary electrophoresis data was processed using Attagraph software (Attagene).
In the case of Cc1cc(F)ccc1-c1cc(N2CC[C@@H](O)[C@H]2CO)ncc1N(C)C(=O)C(C)(C)c1cc(C(F)(F)F)cc(C(F)(F)F)c1, the outcome is reported as “inactive”.
With O=C1CCC(C2CCCCC2)CC1 the AC50 was 134 µM (active) and the outcome was “inactive”.
With CN(C)C(=O)C1(N2CCCCC2)CCN(CC[C@@]2(c3ccc(Cl)c(Cl)c3)CN(C(=O)c3ccccc3)CCO2)CC1 the outcome was “inactive”.
With Cc1c2ccccc2c(C)c2c1ccc1ccccc12 the outcome was “inactive”.
In the case of CN(C)c1ccc(C(=C2C=CC(=[N+](C)C)C=C2)c2ccc(N(C)C)cc2)cc1, the AC50 is reported as 2.28 µM (active).
In the case of O=C(O)Cn1c(=O)n(Cc2ccc(Br)cc2F)c(=O)c2ccc(Cl)cc21, the outcome is reported as “inactive”.
With CN(C[C@@H](CC[N+]12CCC(C3CCCCC3)(CC1)CC2)c1ccc(Cl)c(Cl)c1)C(=O)c1cc(C(F)(F)F)cc(C(F)(F)F)c1 the outcome was “inactive”.
In the case of CC(C)(c1cc(Br)c(O)c(Br)c1)c1cc(Br)c(O)c(Br)c1, the AC50 is reported as 44.8 µM (active) and the outcome is reported as “inactive”.
With O=C(O)c1ccccc1-n1cc(C(=O)O)c(=O)c2cc(Nc3c(F)cc(F)cc3Cl)c(Cl)cc21 the outcome was “inactive”.
In the case of CC(C)(C)c1cc(/C=C2\SC(N)=NC2=O)cc(C(C)(C)C)c1O, the AC50 is reported as 11 µM (active).
For c1ccc2ccccc2c1, the outcome was “inactive”.
In the case of Oc1ccccc1, the outcome is reported as “inactive”.
For CCCCCCCCCCCO, the outcome was “inactive”.
With CO[C@H]1/C=C/O[C@@]2(C)Oc3c(C)c(O)c4c(O)c(c(/C=N/N5CCN(C)CC5)c(O)c4c3C2=O)NC(=O)/C(C)=C\C=C\[C@H](C)[C@H](O)[C@@H](C)[C@@H](O)[C@@H](C)[C@H](OC(C)=O)[C@@H]1C the outcome was “inactive”.
In the case of CCCCCCCC[Si](OCC)(OCC)OCC, the AC50 is reported as 41.8 µM (active) and the outcome is reported as “inactive”.
For CN1C(=O)CC[C@H]1c1cccnc1, the outcome was “inactive”.
With COc1cccc([C@H](O)C2CCN(CCc3ccc(F)cc3)CC2)c1OC the outcome was “inactive”.
In the case of CCCCCCCCCC(=O)O, the outcome is reported as “inactive”.
For O=C1O[C@H]([C@@H](O)CO)C(O)=C1O, the outcome was “inactive”.
In the case of CCCCCCCCCCCC[N+](C)(C)C, the AC50 is reported as 16.6 µM (active) and 15.3 µM (active).
In the case of CC(=O)N1CCN(c2ccc(OC[C@H]3CO[C@](Cn4ccnc4)(c4ccc(Cl)cc4Cl)O3)cc2)CC1, the AC50 is reported as 15.1 µM (active).
For Clc1ccccc1C(c1ccccc1)(c1ccccc1)n1ccnc1, the AC50 was 11.1 µM (active).
In the case of CCCCCCCCN(C)CCCCCCCC, the outcome is reported as “inactive”.
For O=C(OCCCCCCOC(=O)c1ccccc1)c1ccccc1, the outcome was “inactive”.
With CCCOC(=O)c1cc(O)c(O)c(O)c1 the outcome was “inactive”.
In the case of CC[C@H](NC(=O)c1cc(F)ccc1NS(=O)(=O)c1cccc2cccnc12)c1ccccc1, the outcome is reported as “inactive”.
In the case of CCOC(=O)O[C@H](C)OC(=O)c1ccc2c(c1)cc(C(=O)NC1CCN(C(C)C)CC1)n2Cc1cc(-c2ccc(Cl)s2)on1, the outcome is reported as “inactive”.
In the case of O=CCCCC=O, the outcome is reported as “inactive” and the AC50 is reported as 125 µM (active).
In the case of CCCCCc1ccc(N)cc1, the outcome is reported as “inactive”.
For CC/C(=C(/CC)c1ccc(O)cc1)c1ccc(O)cc1, the AC50 was 11.1 µM (active) and the outcome was “inactive”.
For CC(C)(O)c1ccc(CNC(=O)c2cccnc2Oc2ccc3nonc3c2)cc1, the outcome was “inactive”.
In the case of CCCCOC(=O)CC(CC(=O)OCCCC)(OC(C)=O)C(=O)OCCCC, the outcome is reported as “inactive” and the AC50 is reported as 26.7 µM (active).
With NC(=O)c1nc(-c2cccc(-c3cc(F)ccc3OCC(F)(F)C(F)(F)F)c2)n[nH]1 the outcome was “inactive”.
In the case of OC12N=C(c3ccccc3)SC1Cc1cc(Cl)ccc12 (stereo not given), the outcome is reported as “inactive”.
